From the supplement of paper PMC6555819

Key:
Assay in all cases: PBM binding z-score (relative to random genomic background probes); higher = stronger binding; sequences stand for … in GC…GCGATTGACAGCGTAGAATGAAGG
[1] = system: PPARg:RXRa DBDmut IVT, anti-RXR (DBD mutation: RXRa K156A/R161A, NR concentration 270 nM, RXRa partner concentration 90 nM)
Method in brief: (§1)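 Binding z-scores were set against random background probes. The data came from custom Agilent 4×180K protein-binding microarrays carrying double-stranded probes with 34-nt variable regions, incubated 1 h with ligand-free nuclear receptor dimers. Partner-specific antibodies detected binding, and scanned fluorescence was regression-normalized.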

[2] = system: PPARg:RXRa IVT, anti-PPARg (NR concentration 270 nM, RXRa partner concentration 90 nM)
Method in brief: as §1

[3] = system: PPARg DBDmut:RXRa IVT, anti-PPARg (DBD mutation: PPARg1 K132A/R137A, NR concentration 270 nM, RXRa partner concentration 90 nM)
Method in brief: as §1

[4] = system: PPARg DBDmut IVT, anti-PPARg (DBD mutation: PPARg1 K132A/R137A, NR concentration 270 nM)
Method in brief: as §1

[5] = system: PPARg homodimer (NR concentration 180 nM)
Method in brief: as §1

[6] = system: PXR:RXRa (NR concentration 270 nM, RXRa partner concentration 90 nM)
Method in brief: as §1

[7] = system: PXR homodimer (NR concentration 270 nM)
Method in brief: as §1

[8] = system: RARa:RXR (NR concentration 270 nM, RXRa partner concentration 90 nM)
Method in brief: as §1

[9] = system: RARa homodimer (NR concentration 270 nM)
Method in brief: as §1

[10] = system: RARb:RXRa (NR concentration 270 nM, RXRa partner concentration 90 nM)
Method in brief: as §1

## TCAGACAGGTGAAGGAAACTCAGGTACGCAGTCG
[1]
  PBM binding z-score: 2.96
[2]
  PBM binding z-score: 0.598
[3]
  PBM binding z-score: 0.181
[4]
  PBM binding z-score: -0.163
[5]
  PBM binding z-score: 0.667
[6]
  PBM binding z-score: 0.502
[7]
  PBM binding z-score: 0.224
[8]
  PBM binding z-score: 0.564
[9]
  PBM binding z-score: 0.502
[10]
  PBM binding z-score: 0.976

## TCGAGTAGGTTACCAATGAGGCATTCAGCTTTCT
[1]
  PBM binding z-score: 3.32
[2]
  PBM binding z-score: 2.35
[3]
  PBM binding z-score: 0.0818
[4]
  PBM binding z-score: -0.605
[5]
  PBM binding z-score: -0.815
[6]
  PBM binding z-score: -0.0047
[7]
  PBM binding z-score: -0.892
[8]
  PBM binding z-score: 0.302
[9]
  PBM binding z-score: -1.06
[10]
  PBM binding z-score: 0.723

## GCTACCAGGCCATTTGGGTCACTCAATGACGGGC
[1]
  PBM binding z-score: 2.04
[2]
  PBM binding z-score: 2.77
[3]
  PBM binding z-score: 0.125
[4]
  PBM binding z-score: -0.407
[5]
  PBM binding z-score: -0.0143
[6]
  PBM binding z-score: 0.976
[7]
  PBM binding z-score: 0.553
[8]
  PBM binding z-score: 0.919
[9]
  PBM binding z-score: -0.79
[10]
  PBM binding z-score: 1.59

## TCGAGTAGGTTACCCATGGGGCATTCAGCTTTCT
[1]
  PBM binding z-score: 2.81
[2]
  PBM binding z-score: 2.66
[3]
  PBM binding z-score: -0.222
[4]
  PBM binding z-score: -0.778
[5]
  PBM binding z-score: -0.0262
[6]
  PBM binding z-score: 0.0585
[7]
  PBM binding z-score: -0.728
[8]
  PBM binding z-score: 0.457
[9]
  PBM binding z-score: -0.95
[10]
  PBM binding z-score: 0.891

## CCTGCTAGGTCATGGTCAACTAATCTACAGTATG
[1]
  PBM binding z-score: 4.88
[2]
  PBM binding z-score: 4.48
[3]
  PBM binding z-score: 0.715
[4]
  PBM binding z-score: 0.58
[5]
  PBM binding z-score: 1.66
[6]
  PBM binding z-score: 1.82
[7]
  PBM binding z-score: -0.415
[8]
  PBM binding z-score: 2.94
[9]
  PBM binding z-score: 0.861
[10]
  PBM binding z-score: 4.06

## CCTACTGGGCCAAGGTCGTTGATCAGTCAAAGCA
[1]
  PBM binding z-score: 3.4
[2]
  PBM binding z-score: 3.41
[3]
  PBM binding z-score: -1.53
[4]
  PBM binding z-score: -1.31
[5]
  PBM binding z-score: -0.148
[6]
  PBM binding z-score: 0.637
[7]
  PBM binding z-score: 0.241
[8]
  PBM binding z-score: 0.405
[9]
  PBM binding z-score: -0.549
[10]
  PBM binding z-score: 1.09

## GCATATAGGTAAAACAAGGTGAAAGTCCGATTGT
[1]
  PBM binding z-score: 3.96
[2]
  PBM binding z-score: 3.34
[3]
  PBM binding z-score: 0.889
[4]
  PBM binding z-score: 0.508
[5]
  PBM binding z-score: 0.332
[6]
  PBM binding z-score: 0.851
[7]
  PBM binding z-score: -0.261
[8]
  PBM binding z-score: 1.85
[9]
  PBM binding z-score: -0.0924
[10]
  PBM binding z-score: 0.432

## GCTGCTAGGTCAGGTAGGTCAGCTAACGGGTACG
[1]
  PBM binding z-score: 3.3
[2]
  PBM binding z-score: 3.37
[3]
  PBM binding z-score: -0.274
[4]
  PBM binding z-score: -0.592
[5]
  PBM binding z-score: 1.34
[6]
  PBM binding z-score: 1.65
[7]
  PBM binding z-score: -0.0271
[8]
  PBM binding z-score: 1.95
[9]
  PBM binding z-score: -0.315
[10]
  PBM binding z-score: 3.87

## ACTAGCAGGCCAAGTTTGGGTCACTCATACAAAG
[1]
  PBM binding z-score: 1.29
[2]
  PBM binding z-score: 1.09
[3]
  PBM binding z-score: -0.419
[4]
  PBM binding z-score: -0.428
[5]
  PBM binding z-score: 0.652
[6]
  PBM binding z-score: 0.707
[7]
  PBM binding z-score: -0.211
[8]
  PBM binding z-score: 1.55
[9]
  PBM binding z-score: -0.601
[10]
  PBM binding z-score: 1.53

## ATATGTCGGTTAAGGGTCATTCAGGTTGGTTCGC
[1]
  PBM binding z-score: 2.75
[2]
  PBM binding z-score: 4.81
[3]
  PBM binding z-score: 2.12
[4]
  PBM binding z-score: 1.06
[5]
  PBM binding z-score: 3.13
[6]
  PBM binding z-score: 5.03
[7]
  PBM binding z-score: 2.46
[8]
  PBM binding z-score: 4.78
[9]
  PBM binding z-score: 2.84
[10]
  PBM binding z-score: 3.31

## CCCTACGGGTCACTCCAGGTTATAGCATCGGAGT
[1]
  PBM binding z-score: 0.284
[2]
  PBM binding z-score: 2.29
[3]
  PBM binding z-score: -0.814
[4]
  PBM binding z-score: -0.254
[5]
  PBM binding z-score: 2.92
[6]
  PBM binding z-score: 5.1
[7]
  PBM binding z-score: 0.472
[8]
  PBM binding z-score: 3.75
[9]
  PBM binding z-score: 0.949
[10]
  PBM binding z-score: 3.66

## CGTCCAAGGTCAATGCCAGGTCAGTGAAAGCATT
[1]
  PBM binding z-score: 2.99
[2]
  PBM binding z-score: 3.63
[3]
  PBM binding z-score: 0.209
[4]
  PBM binding z-score: -0.326
[5]
  PBM binding z-score: 7.26
[6]
  PBM binding z-score: 5.48
[7]
  PBM binding z-score: 2.85
[8]
  PBM binding z-score: 6.58
[9]
  PBM binding z-score: 1.59
[10]
  PBM binding z-score: 5.39
